Measured values reported in PubChem BioAssay (NCI).
This is part of a sample that, as a whole, favours compounds with a hit. Of some 83,000 tested, about 20% had one in any assay.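 How to read the values: 0–100, growth inhibition (40 = 60% inhibited); 0, no net growth; -100 to 0, cell death (-40 = 40% of starting cells died; -100 = all dead).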 Calls of active or inactive are those of the source. Rule for the calls: active = growth percent below 10; inactive = the rest.

Experiments:
Assay in all cases: NCI-60 one-dose screen, 48 h (100 = growth as untreated, 0 = no growth, -100 = all killed)
Details in all cases: 10 µM unless noted
[1] = tested on: SR leukemia
[2] = tested on: RPMI-8226 leukemia
[3] = tested on: OVCAR-8 ovarian
[4] = tested on: OVCAR-5 ovarian
[5] = tested on: OVCAR-4 ovarian
[6] = tested on: SK-OV-3 ovarian
[7] = tested on: IGROV1 ovarian
[8] = tested on: OVCAR-3 ovarian
[9] = tested on: HS 578T breast
[10] = tested on: NCI/ADR-RES ovarian
[11] = tested on: T-47D breast
[12] = tested on: BT-549 breast
[13] = tested on: MDA-MB-435 melanoma
[14] = tested on: SW-620 colon
[15] = tested on: MCF7 breast
[16] = tested on: HCT-116 colon
[17] = tested on: HCC-2998 colon
[18] = tested on: KM12 colon

Measured: growth

O=C(COc1ccc(/C=C2\Oc3ccccc3C2=O)cc1)Nc1nccs1
inactive: [2] 40.4% | [3] 41.8% | [4] 91.8% | [5] 90.3% | [6] 125% | [8] 97.2% | [9] 107% | [10] 91.6% | [11] 115% | [12] 115% | [13] 69.4% | [14] 110% | [15] 75.6% | [16] 94.5% | [17] 97.7% | [18] 69.7%
active: [1] 0% | [7] -13.3%

C=CCn1c(SCC(=O)Nc2ccc(C(=O)/C=C/c3ccc(Cl)cc3)cc2)nnc1-c1ccccc1
active: [2] -16% | [16] -78.6%
inactive: [1] 82.5% | [3] 102% | [4] 95.3% | [5] 85.2% | [6] 98.2% | [7] 89.1% | [8] 90.2% | [9] 111% | [10] 93.7% | [11] 73% | [12] 71.3% | [13] 77.5% | [14] 98.4% | [15] 24.4% | [17] 96.4% | [18] 85.2%

C=C1/C(=C\C=C2/CCC[C@]3(C)[C@@H]([C@H](C)CCCC(C)(C)O)CC[C@@H]23)C[C@@H](OC(=O)CBr)C[C@@H]1O
inactive: [3] 57.3% | [4] 84.1% | [5] 62.7% | [6] 108% | [9] 66.6% | [10] 81.2% | [11] 81.7% | [13] 90.4% | [14] 70.7% | [15] 34.9% | [16] 80.9% | [17] 107% | [18] 57.9%
active: [1] -47.3% | [2] -50.7% | [7] -65.5% | [8] -20.1% | [12] -58.1%

CS(=O)(=O)c1ccc(/C(=N/NC(N)=S)c2ccc(F)cc2)cc1
inactive: [1] 103% | [2] 99.5% | [3] 103% | [4] 104% | [5] 104% | [6] 112% | [7] 101% | [8] 108% | [9] 102% | [10] 102% | [11] 88.2% | [12] 102% | [13] 102% | [14] 101% | [15] 89.9% | [16] 95.7% | [17] 104% | [18] 101%

CCOc1cc(\C=N/N=C(N)/C(N)=N\N=C/c2ccc(O)c(OCC)c2)ccc1O
inactive: [1] 88.8% | [2] 94.8% | [3] 67.9% | [4] 115% | [5] 105% | [6] 113% | [7] 129% | [8] 113% | [9] 113% | [10] 98.7% | [11] 47.4% | [12] 93.1% | [13] 98.7% | [14] 108% | [15] 91.5% | [16] 99.6% | [17] 98.6% | [18] 101%

CCCCCCCCCCCCCC[n+]1ccc2c(C)c3c(c(C)c2c1)c1cc(O)ccc1n3CC
active: [1] -52.5% | [2] -51.5% | [3] -43.4% | [4] -60.9% | [5] -59.8% | [6] -19% | [7] -75.6% | [8] -95.3% | [9] -41.3% | [11] -25.5% | [12] -74.3% | [13] -92.6% | [14] -72.2% | [15] -70.3% | [16] -79.4% | [17] -64.6% | [18] -67.3%
inactive: [10] 59.9%

Brc1ccc(-c2nn(-c3ccccc3)cc2-c2nn[nH]n2)s1
inactive: [1] 87.4% | [2] 89.5% | [3] 96.3% | [4] 108% | [5] 92.7% | [6] 98.2% | [7] 102% | [8] 96.5% | [9] 89.9% | [10] 103% | [11] 89.6% | [12] 93.2% | [13] 103% | [14] 97.1% | [15] 86.7% | [16] 88.5% | [17] 97.6% | [18] 99.7%

CN1CCN(Cc2ccc(NC(=O)c3cncc(C#Cc4c(N)ncc5ccccc45)c3)cc2C(F)(F)F)CC1
inactive: [12] 14.6%
active: [1] -42.6% | [2] -38% | [3] -62.3% | [4] -22.2% | [5] -55.1% | [6] 8.37% | [7] -62% | [8] -78.4% | [9] -31.5% | [10] -24.5% | [11] -64.5% | [13] -90.3% | [14] -71.3% | [15] -70.8% | [16] -96.5% | [17] -60.7% | [18] -65.2%

CC1=C2[C@@H](CC1)[C@]1(C)O[C@@](C(C)C)(C[C@H]1OC(=O)CO)[C@H]2OC(=O)CCCc1ccccc1
inactive: [1] 76.1% | [2] 22.7% | [3] 35.4% | [4] 100% | [5] 80% | [6] 105% | [7] 62.8% | [8] 61.3% | [10] 44.8% | [11] 25.3% | [12] 53.3% | [13] 78.7% | [14] 77.3% | [15] 82.4% | [16] 68.7% | [17] 84% | [18] 60.9%
active: [9] -4.02%

Cc1cccc(C)c1NC(=O)Nc1ccccc1
inactive: [1] 68.6% | [2] 96.1% | [3] 85.1% | [4] 72.2% | [5] 76.6% | [6] 102% | [7] 71% | [8] 115% | [9] 128% | [10] 97.1% | [11] 109% | [12] 116% | [13] 105% | [14] 54.1% | [15] 53.4% | [16] 61.9% | [17] 99.6% | [18] 102%

COc1ccc(NC(=O)CSc2oc(-c3ccccc3)nc2S(=O)(=O)c2ccc(Cl)cc2)c(OC)c1
inactive: [1] 65.2% | [2] 49.9% | [3] 34.3% | [4] 107% | [5] 64.6% | [6] 83.2% | [7] 93.5% | [8] 75.3% | [9] 36.2% | [10] 61.7% | [11] 60.5% | [12] 61.7% | [13] 86.6% | [14] 81.7% | [15] 73.8% | [16] 41.6% | [17] 83.5% | [18] 71.9%

N#C/C(=N\Nc1ccccc1)C(=O)Nc1cc(-c2ccccc2)nn1-c1ccccc1
inactive: [1] 62.3% | [2] 18.5% | [3] 40.6% | [4] 72.2% | [5] 22.1% | [6] 31.3% | [7] 30.6% | [8] 12.4% | [9] 41.9% | [10] 41.5% | [12] 16.2% | [13] 30.3% | [14] 20.2% | [15] 16.4% | [16] 16.1% | [17] 40.7% | [18] 36.8%
active: [11] 9.7%

C=CC(=O)Nc1ccc2ncnc(Nc3cccc(NS(=O)(=O)CCC)c3Cl)c2c1
inactive: [1] 35.7% | [2] 55.4% | [3] 48.2% | [4] 36.2% | [5] 66.8% | [6] 19.6% | [7] 18.5% | [8] 12.7% | [9] 20.6% | [10] 83.4% | [11] 24.5% | [12] 35.7% | [13] 26.2% | [14] 74.4% | [15] 56.2% | [16] 67.9% | [17] 93.3% | [18] 78.4%

O=c1cc(-c2nccc3c2[nH]c2ccccc23)c2cc(Cl)ccc2o1
inactive: [1] 15.2% | [2] 39.3% | [3] 54.4% | [4] 111% | [5] 56.6% | [6] 41.3% | [7] 61.3% | [9] 37.3% | [10] 33.4% | [11] 59.4% | [12] 36.1% | [14] 34.3% | [15] 27.2% | [17] 74.2% | [18] 29%
active: [8] 7.46% | [13] 1.21% | [16] 8.73%

Cc1ccc(Nc2oc(-c3ccccc3)nc2[P+](c2ccccc2)(c2ccccc2)c2ccccc2)cc1
active: [1] 8.76% | [2] -38.3% | [3] -27.3% | [5] 6.45% | [6] -33.7% | [7] -11.9% | [8] -30.7% | [9] -38.9% | [10] -52.3% | [11] -28.5% | [12] -21.5% | [13] -62.8% | [14] -48.2% | [15] -20.2% | [16] -66.4% | [17] -89.4% | [18] -51.5%
inactive: [4] 11.3%

COC(=O)c1c(C(=O)OC)c2ccc3c4ncccc4ccc3n2c1C(=O)c1ccc(C)cc1
inactive: [1] 75.8% | [2] 84.1% | [3] 82.7% | [4] 87.1% | [5] 90.9% | [6] 87.8% | [7] 94.4% | [8] 102% | [9] 96.3% | [10] 92.7% | [11] 54.4% | [12] 88.1% | [13] 102% | [14] 98.8% | [15] 86.2% | [16] 95.6% | [17] 107% | [18] 97%

CN1C(=O)N(C)C2C1NN=c1s/c(=C\c3ccccc3F)c(=O)n12 (stereo unspecified)
active: [8] -3.72% | [9] 7.57% | [10] -13.1% | [13] -40.2% | [17] 5.08%
inactive: [1] 18.2% | [2] 20.7% | [3] 10.1% | [4] 25.6% | [5] 49% | [6] 33.8% | [7] 20.8% | [11] 52.6% | [12] 18.9% | [14] 18.8% | [15] 18.6% | [16] 14% | [18] 17.4%
